Data taken from the supplement of paper PMC10849652.
Targets with a hit are over-represented here; the source holds about 8,800 in all. About 0.5% of all pairs of compound and target were hits. A number with no mark means an inactive call.

Legend:
Test in all cases: log2 fold change, soluble protein after heating vs DMSO (PISA); higher = thermal stabilisation; K562 lysate, 10 uM; active = over 0.2 and 3.5 SD of the protein, either way, in both replicates (recomputed)
[1] = compound: Cc1cn(-c2cc(NC(=O)c3ccc(C)c(Nc4nccc(-c5cccnc5)n4)c3)cc(C(F)(F)F)c2)cn1 [nilotinib]
Method in brief: (§1)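 Log-two fold change in thermal stability relative to solvent controls is reported from duplicates. For each sample, crude K562 extract from dounce-homogenised pellets in PBS pH 7.4 with 1 mM MgCl2, at 1 mg/mL protein, was treated with 10 μM compound for 30 min. Aliquots heated for 3 min across 48°C-58°C were pooled, brought to 0.5% NP-40 at 4°C and cleared at 21,000xg for 90 min. The supernatant was quantified by TMTpro 16plex LC-MS/MS with channel sums equalised.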

[2] = compound: Cc1nc(Nc2n[nH]c3c2CN(C(=O)N[C@H](CN(C)C)c2ccccc2)C3(C)C)c2sccc2n1
Method in brief: as §1

[3] = compound: Cc1nc(Nc2ncc(C(=O)Nc3c(C)cccc3Cl)s2)cc(N2CCN(CCO)CC2)n1 [dasatinib]
Method in brief: as §1

[4] = compound: Cc1ncc(-c2ccnc(Nc3ccc(S(C)(=O)=O)cc3)n2)n1C(C)C
Method in brief: as §1

[5] = compound: Cn1cc(-c2ccc3c(c2)CCN3C(=O)Cc2cccc(C(F)(F)F)c2)c2c(N)ncnc21
Method in brief: as §1

[6] = compound: Cn1cc(CNCC2CCN(c3ncc(C(=O)NO)cn3)CC2)c2ccccc21 [quisinostat]
Method in brief: as §1

[7] = compound: Cn1cncc1[C@@](N)(c1ccc(Cl)cc1)c1ccc2c(c1)c(-c1cccc(Cl)c1)cc(=O)n2C [tipifarnib]
Method in brief: as §1

[8] = compound: NC(=O)Nc1cc(-c2cccc(F)c2)sc1C(=O)N[C@H]1CCCNC1
Method in brief: as §1

[9] = compound: NC(=O)c1cnc(N[C@@H]2CCCC[C@@H]2N)nc1Nc1cccc(-n2nccn2)c1
Method in brief: as §1

[10] = compound: NC1(c2ccc(-c3nc4ccn5c(=O)[nH]nc5c4cc3-c3ccccc3)cc2)CCC1
Method in brief: as §1

Sequence of UniProt Q5EBM0 (Q5EBM0 whole entry, looked up): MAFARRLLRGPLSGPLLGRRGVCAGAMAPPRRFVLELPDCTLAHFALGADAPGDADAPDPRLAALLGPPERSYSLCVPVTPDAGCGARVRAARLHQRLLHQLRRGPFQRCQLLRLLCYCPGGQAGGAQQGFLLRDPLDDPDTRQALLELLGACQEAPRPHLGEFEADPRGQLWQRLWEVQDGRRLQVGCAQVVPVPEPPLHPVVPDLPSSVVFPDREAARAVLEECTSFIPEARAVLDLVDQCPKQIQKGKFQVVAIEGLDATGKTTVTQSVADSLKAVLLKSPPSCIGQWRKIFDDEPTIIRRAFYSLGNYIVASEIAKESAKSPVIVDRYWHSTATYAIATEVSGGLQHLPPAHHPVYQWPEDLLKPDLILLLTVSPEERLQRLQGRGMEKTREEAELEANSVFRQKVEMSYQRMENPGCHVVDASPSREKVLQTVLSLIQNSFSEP
Sequence of UniProt P48729 (P48729 whole entry, looked up): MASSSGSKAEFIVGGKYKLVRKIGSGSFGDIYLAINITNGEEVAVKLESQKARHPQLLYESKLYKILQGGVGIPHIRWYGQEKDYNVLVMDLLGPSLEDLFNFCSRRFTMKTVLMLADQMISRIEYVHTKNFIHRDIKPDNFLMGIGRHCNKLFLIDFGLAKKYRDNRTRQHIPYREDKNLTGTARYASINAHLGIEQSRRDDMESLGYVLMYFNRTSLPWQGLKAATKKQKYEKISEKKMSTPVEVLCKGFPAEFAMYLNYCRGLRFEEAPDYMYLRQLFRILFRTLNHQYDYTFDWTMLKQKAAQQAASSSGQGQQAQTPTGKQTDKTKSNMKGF
Sequence of UniProt Q6P3S1 (Q6P3S1 whole entry, looked up): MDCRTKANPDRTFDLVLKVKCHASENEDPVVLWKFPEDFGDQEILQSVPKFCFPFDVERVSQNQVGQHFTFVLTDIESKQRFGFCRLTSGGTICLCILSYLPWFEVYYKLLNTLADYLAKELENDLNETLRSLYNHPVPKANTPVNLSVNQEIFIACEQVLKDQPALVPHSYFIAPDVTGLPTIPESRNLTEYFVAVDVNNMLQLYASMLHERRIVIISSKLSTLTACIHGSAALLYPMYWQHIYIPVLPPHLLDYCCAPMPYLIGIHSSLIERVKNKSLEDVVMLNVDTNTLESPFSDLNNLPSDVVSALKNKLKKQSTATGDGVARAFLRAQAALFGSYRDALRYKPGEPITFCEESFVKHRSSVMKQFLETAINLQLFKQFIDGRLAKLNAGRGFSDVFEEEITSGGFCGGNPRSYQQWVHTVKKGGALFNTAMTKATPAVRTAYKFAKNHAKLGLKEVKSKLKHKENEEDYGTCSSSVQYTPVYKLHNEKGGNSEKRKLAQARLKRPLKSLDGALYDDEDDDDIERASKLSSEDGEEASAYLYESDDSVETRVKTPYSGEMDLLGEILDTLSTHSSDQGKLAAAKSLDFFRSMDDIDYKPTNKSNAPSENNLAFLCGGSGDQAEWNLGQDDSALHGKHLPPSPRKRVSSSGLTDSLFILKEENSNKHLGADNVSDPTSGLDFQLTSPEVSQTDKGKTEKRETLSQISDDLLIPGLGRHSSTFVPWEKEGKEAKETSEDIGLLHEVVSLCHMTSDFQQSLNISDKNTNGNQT
Sequence of UniProt P30622 (P30622 whole entry, looked up): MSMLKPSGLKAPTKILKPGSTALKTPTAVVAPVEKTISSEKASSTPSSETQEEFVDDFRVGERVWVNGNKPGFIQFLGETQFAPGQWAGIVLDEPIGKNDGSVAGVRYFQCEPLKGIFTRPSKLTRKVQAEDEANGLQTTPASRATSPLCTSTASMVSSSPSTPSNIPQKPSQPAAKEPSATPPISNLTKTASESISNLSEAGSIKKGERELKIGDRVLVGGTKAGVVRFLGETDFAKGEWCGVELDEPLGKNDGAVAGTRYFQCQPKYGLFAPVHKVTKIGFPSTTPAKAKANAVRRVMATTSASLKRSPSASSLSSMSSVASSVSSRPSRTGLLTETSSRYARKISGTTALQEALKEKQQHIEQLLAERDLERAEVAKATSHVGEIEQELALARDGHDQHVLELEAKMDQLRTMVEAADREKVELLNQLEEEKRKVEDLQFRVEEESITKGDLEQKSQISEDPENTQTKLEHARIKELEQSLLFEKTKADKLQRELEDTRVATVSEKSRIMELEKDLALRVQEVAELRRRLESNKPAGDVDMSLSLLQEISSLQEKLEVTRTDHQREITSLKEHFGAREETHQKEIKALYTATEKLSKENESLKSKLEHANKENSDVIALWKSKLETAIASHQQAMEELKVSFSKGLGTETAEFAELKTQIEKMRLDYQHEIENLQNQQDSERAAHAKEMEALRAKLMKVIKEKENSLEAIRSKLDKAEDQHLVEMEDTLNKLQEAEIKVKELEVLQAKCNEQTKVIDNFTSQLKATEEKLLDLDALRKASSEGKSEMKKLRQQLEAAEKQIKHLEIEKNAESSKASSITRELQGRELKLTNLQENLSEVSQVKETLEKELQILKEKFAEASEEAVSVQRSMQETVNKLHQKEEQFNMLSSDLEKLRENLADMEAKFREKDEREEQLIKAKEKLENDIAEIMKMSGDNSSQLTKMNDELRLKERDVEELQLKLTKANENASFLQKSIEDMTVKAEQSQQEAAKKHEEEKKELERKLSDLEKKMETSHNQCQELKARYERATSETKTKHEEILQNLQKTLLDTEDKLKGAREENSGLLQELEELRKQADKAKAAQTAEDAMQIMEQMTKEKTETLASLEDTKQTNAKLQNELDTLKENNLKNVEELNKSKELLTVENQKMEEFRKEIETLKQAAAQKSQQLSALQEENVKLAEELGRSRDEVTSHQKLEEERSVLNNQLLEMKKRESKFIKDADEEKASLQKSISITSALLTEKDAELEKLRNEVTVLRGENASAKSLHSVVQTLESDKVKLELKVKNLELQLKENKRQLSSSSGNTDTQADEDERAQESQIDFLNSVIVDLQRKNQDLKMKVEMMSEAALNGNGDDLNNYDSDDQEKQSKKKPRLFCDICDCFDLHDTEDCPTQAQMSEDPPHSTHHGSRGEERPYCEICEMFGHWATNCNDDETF
Sequence of UniProt Q9H5X1 (Q9H5X1 whole entry, looked up): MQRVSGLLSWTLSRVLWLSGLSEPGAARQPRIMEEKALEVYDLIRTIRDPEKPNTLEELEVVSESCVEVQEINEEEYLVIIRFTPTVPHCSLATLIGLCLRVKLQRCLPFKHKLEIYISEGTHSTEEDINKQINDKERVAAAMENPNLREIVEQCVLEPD
Sequence of UniProt P21964 (P21964 whole entry, looked up): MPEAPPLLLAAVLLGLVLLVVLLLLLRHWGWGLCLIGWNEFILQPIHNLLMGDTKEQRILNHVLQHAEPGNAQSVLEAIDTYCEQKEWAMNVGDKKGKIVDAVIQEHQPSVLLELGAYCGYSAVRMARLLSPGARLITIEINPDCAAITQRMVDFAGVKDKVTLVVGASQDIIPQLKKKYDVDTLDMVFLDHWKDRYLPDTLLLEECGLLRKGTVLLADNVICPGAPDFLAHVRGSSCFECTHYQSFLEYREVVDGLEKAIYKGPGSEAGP
Sequence of UniProt Q8IY22 (Q8IY22 whole entry, looked up): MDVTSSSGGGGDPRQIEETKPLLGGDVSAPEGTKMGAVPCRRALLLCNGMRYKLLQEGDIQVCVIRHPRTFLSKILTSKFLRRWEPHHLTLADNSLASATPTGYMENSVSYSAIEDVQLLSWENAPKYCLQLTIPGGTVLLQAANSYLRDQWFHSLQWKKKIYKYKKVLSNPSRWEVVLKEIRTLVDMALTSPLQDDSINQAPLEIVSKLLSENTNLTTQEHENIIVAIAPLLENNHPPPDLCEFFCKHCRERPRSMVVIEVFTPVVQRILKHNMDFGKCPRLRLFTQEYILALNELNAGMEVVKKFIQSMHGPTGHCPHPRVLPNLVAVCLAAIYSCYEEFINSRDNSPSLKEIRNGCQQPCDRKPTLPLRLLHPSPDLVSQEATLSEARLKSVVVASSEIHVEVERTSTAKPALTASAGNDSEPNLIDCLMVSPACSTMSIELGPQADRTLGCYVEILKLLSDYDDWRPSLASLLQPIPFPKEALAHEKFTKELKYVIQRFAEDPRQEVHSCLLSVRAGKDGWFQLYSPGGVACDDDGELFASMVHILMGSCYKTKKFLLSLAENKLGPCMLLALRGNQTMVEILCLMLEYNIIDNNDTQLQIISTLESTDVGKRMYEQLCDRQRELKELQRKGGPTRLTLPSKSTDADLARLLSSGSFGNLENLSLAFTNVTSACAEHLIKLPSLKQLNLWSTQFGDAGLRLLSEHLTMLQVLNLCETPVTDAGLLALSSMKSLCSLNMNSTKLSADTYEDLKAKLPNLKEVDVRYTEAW
Sequence of UniProt Q9BY43 (Q9BY43 whole entry, looked up): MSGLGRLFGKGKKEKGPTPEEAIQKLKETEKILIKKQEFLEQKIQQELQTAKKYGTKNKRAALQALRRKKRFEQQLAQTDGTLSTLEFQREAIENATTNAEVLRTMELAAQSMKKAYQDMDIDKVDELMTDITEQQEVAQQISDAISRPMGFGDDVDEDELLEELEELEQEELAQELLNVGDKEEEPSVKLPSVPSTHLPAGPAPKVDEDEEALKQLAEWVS
Sequence of UniProt Q13217 (Q13217 whole entry, looked up): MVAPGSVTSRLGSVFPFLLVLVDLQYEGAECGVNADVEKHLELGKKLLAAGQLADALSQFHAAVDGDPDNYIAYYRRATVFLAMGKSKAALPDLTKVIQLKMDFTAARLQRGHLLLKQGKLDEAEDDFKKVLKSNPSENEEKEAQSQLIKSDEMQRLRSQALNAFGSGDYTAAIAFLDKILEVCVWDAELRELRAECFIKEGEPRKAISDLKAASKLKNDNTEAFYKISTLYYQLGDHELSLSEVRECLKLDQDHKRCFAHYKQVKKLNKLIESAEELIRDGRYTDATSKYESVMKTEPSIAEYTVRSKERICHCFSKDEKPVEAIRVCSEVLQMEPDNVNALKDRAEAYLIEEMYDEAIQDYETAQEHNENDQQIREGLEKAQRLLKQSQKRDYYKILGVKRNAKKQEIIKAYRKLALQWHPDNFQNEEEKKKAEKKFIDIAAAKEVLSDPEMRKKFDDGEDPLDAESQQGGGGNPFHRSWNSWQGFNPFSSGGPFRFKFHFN

Target	log2 fold change [1]	log2 fold change [2]	log2 fold change [3]	log2 fold change [4]	log2 fold change [5]	log2 fold change [6]	log2 fold change [7]	log2 fold change [8]	log2 fold change [9]	log2 fold change [10]
CLASP1 (UniProt Q7Z460)	-0.015	0.021	-0.097	0.013	0.016	-0.085	-0.051	-0.022	0.012	-0.018
CMIP (UniProt Q8IY22)	-0.034	0.023	-0.063	0.016	0.008	-0.052	-0.045	0.075	-0.008	-0.036
CSDE1 isoform 4 (UniProt O75534)	0.01	-0.018	-0.012	0.001	0.048	0.014	0.012	0.041	-0.009	-0.016
DFFB (UniProt O76075)	0.192	-0.062	0.008	0.155	0.012	0.038	-0.013	-0.049	0.026	-0.047
CLIP1 isoform 2 (UniProt P30622)	0.055	-0.04	0.049	-0.073	-0.01	-0.049	0.015	-0.015	0.029	-0.059
COG7 (UniProt P83436)	0.02	0.007	-0.089	0.011	0.024	0	-0.001	0.033	-0.019	0.001
CIAO2A (UniProt Q9H5X1)	-0.018	0.033	-0.037	-0.074	0.011	0.011	-0.067	-0.004	-0.027	-0.038
CHORDC1 (UniProt Q9UHD1)	0.024	-0.003	0.016	0.034	0.008	0.018	0.021	-0.015	0	-0.005
CORO7 isoform 3 (UniProt P57737)	-0.006	0.003	-0.032	0.01	0.019	-0.026	0.005	0.012	-0.016	-0.013
COG2 (UniProt Q14746)	0.024	0.008	-0.024	0.096	-0.002	-0.029	-0.06	0.055	0.001	0.009
DIAPH1 (UniProt O60610)	-0.003	-0.009	-0.019	-0.009	0.006	-0.006	-0.006	-0.006	0.002	0.008
DLGAP5 (UniProt Q15398)	-0.013	0.029	-0.036	0	0.001	-0.033	0.001	0.011	0.006	0.007
CXorf38 (UniProt Q8TB03)	0.029	0.013	-0.04	0.053	-0.034	0.004	0.002	0.006	0.049	0.009
DOCK10 (UniProt Q96BY6)	-0.046	-0.008	-0.086	-0.081	0.025	-0.636 (active)	-0.129	-0.011	0.029	-0.086
DNAJC3 (UniProt Q13217)	0.029	-0.019	0.074	0.008	0.023	0.11	-0.085	-0.055	0.012	0.005
COMT (UniProt P21964)	-0.007	-0.029	-0.02	-0.018	0.02	-0.08	0.013	0.028	0.005	0.009
CHFR (UniProt Q96EP1)	0.035	0.082	0.017	0.019	0.049	0.02	0.013	0.036	0.246	0.005
DMXL1 (UniProt Q9Y485)	0.03	0.006	-0.017	-0.005	0.025	-0.009	-0.015	0.01	0.014	0.034
DENND1B (UniProt Q6P3S1)	0.042	-0.073	0.073	-0.05	-0.09	-0.16	0.017	0.211	0.2	0.209
DENND4A isoform 2 (UniProt Q7Z401)	-0.02	-0.002	-0.008	0.023	0.008	-0.083	-0.017	0.058	0.042	0.008
COG5 isoform 2 (UniProt Q9UP83)	-0.023	0.057	-0.153	-0.003	0.037	-0.031	-0.019	0.043	-0.081	-0.12
CSNK1E (UniProt P49674)	-0.025	-0.008	0.053	0.091	-0.078	-0.075	-0.092	0.059	0.055	-0.06
CSNK1A1 (UniProt P48729)	-0.04	0.045	0.088	0.123	-0.039	-0.04	-0.019	0.197	0.018	-0.07
DONSON (UniProt Q9NYP3)	0.035	0.004	-0.031	0.066	-0.035	-0.051	-0.024	-0.003	-0.022	0.082
CHMP4A isoform 2 (UniProt Q9BY43)	-0.026	-0.021	0.039	0	-0.011	-0.145	0.017	-0.029	-0.02	-0.009
CNOT4 isoform 6 (UniProt O95628)	-0.004	0.053	0.034	0.057	0.013	0.107	-0.018	0.041	-0.022	0.008
CMPK2 (UniProt Q5EBM0)	-0.075	-0.01	-0.067	0.005	-0.011	-0.02	0.042	0.032	-0.006	0.013
DNM2 (UniProt P50570)	0	-0.015	-0.045	-0.016	0.028	0.016	0.011	0.034	0.037	0.009
CHURC1 isoform 2 (UniProt Q8WUH1)	0.055	-0.029	0.016	-0.09	-0.001	-0.074	0.027	0.018	-0.041	-0.083
